# Screening results: PubChem, National Center for Advancing Translational Sciences (NCATS)
# Tau fibril ThT: tau fibrillization inhibition (ThT binding); P10636; recombinant tau K18 P301L, heparin-induced fibrillization, ThT fluorescence; Potency, µM (doses to about 57.4 µM), inactives show at the top dose activity, negative = inhibition, most hits filed as inhibitors; hit rate 2.1% among 270,000; AID 1460; further: nearly all actives have a fitted effect of over 55% in size
# Target sequence (P10636 561-689 P618L limits assumed): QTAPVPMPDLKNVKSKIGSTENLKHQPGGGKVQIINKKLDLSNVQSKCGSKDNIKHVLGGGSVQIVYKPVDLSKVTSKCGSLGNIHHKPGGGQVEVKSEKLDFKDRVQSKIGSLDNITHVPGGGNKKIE
#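 K18 P301L tau (15 uM + 0.24 uM Alexa 594-tagged), heparin 20 uM, NaOAc pH 7, 6 h 37 C; ThT 30 uM, 1 h RT, ex 450/em 510 nm.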
# TRb SRC2 PPI: disrupts binding of human TR beta to SRC2; AID 1469; P10828; Potency, µM (top dose mostly 106 µM), inactives show at the highest dose activity change, negative = inhibition, most hits filed as inhibitors; TRbeta-SRC2 peptide binding, fluorescence polarization; receptor liganded with 1 µM T3; hit rate 0.065% among 280,000;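 further: plate controls were bound peptide for no effect and peptide without receptor for full effect; nearly all actives have a fitted effect of over 50% in size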
# Target sequence (P10828 whole entry, looked up): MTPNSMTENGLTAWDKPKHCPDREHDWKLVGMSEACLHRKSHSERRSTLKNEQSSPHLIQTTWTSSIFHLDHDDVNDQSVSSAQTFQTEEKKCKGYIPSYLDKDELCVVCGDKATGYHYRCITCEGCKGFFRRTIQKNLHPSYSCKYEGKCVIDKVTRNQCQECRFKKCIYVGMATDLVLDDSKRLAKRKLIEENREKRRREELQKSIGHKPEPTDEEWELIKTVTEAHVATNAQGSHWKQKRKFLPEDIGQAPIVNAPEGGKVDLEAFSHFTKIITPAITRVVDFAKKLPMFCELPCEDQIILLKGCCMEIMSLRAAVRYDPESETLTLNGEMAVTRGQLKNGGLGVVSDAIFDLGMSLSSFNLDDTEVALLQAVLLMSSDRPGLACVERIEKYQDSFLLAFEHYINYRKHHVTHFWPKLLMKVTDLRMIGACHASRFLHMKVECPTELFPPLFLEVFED
#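 Binding of a 20-amino-acid Texas Red SRC2 peptide (20 nM) to TRb ligand-binding domain (0.6 uM) with agonist T3 at 1 uM was followed by fluorescence polarization after a 5 hr room-temperature incubation.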
# TexasRed fluor: Texas Red fluorescence interference in TRb-SRC2 counter-screen | TRb/SRC2 Texas Red total fluorescence interference | Potency, µM (series often up to 106 µM), for the others: at the highest dose fluorescence change, negative = quenching | hit rate 0.29% among 280,000; active means well fitted curve in either direction with a large enough effect; inconclusive means small, poorly fitted or top-dose-only effect
#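 Human TRb ligand-binding domain at 0.6 uM with 20 nM Texas Red SRC2 peptide in Tris buffer containing 1 uM T3 and 5% DMSO, incubated with compound 5 h at ambient temperature. Total fluorescence (555/632 nm) calculated as parallel + 2 × perpendicular.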
# Tau FP inhib: blocks human tau fibril formation measured by polarization. K18 P301L tau heparin fibrillization, Alexa594 FP, 6 h. P10636. hit rate 0.39% among 280,000. AID 1468. Potency, µM (doses to about 57.7 µM), without a hit: at the top dose activity, negative = inhibition, actives largely listed as inhibitors; further: nearly all actives have a fitted effect of over 55% in size
#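 FP of Alexa 594-tau after heparin (20 uM) induction. Substrate: human K18 P301L, 15 uM unlabeled, 0.24 uM labeled. Buffer 100 mM sodium acetate pH 7. 6 hr, 37 C.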
# Tau fluor counter: counter-screen for tau fibril formation inhibitors; AID 1463; hit rate 0.93% among 280,000; Potency, µM (top dose mostly 57.7 µM), without a hit: at the highest dose activity change, negative = decrease; tau K18 P301L Alexa594 fluorescence, heparin fibrillization; further: nearly all actives have a fitted effect of over 55% in size
#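 Human tau K18 P301L (15 uM unlabeled, 0.24 uM Alexa 594-labeled) in 100 mM sodium acetate pH 7 with 20 uM heparin, 6 hr at 37 C. ThT 30 uM added, 1 hr ambient; Alexa 594 FP and total fluorescence read at 555/632 nm.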
# An asterisk follows results filed as active; ? = inconclusive; . = no result shown; ! = a repeat was not active; [ ] = dose if it differs, or a comment. Shown are actives, neighbours in structure and some others; about 3% of the full set was active somewhere. Unless noted, the call rests on the fitted dose curve; in most records, active means well fitted curve in the direction sought with a large enough effect; inconclusive means small, poorly fitted or top-dose-only effect, or another doubt; inactive means no such curve, though single readings can be large; an effect the other way counts as inactive or inconclusive. Unless noted, on the % scale 0 is the no-effect control and ±100 the full control effect; potency means the concentration at half of the fitted maximal effect.
SMILES,Tau fibril ThT,TRb SRC2 PPI,TexasRed fluor,Tau FP inhib,Tau fluor counter
CCOC(=O)c1cc(C)n(Cc2cccc(OC)c2OC)c1C,?,1%,-2%,-15%,-19%
CN(C)c1ccc(/C=N/n2ncc3ccccc32)cc1,4µM*,6%,-9%,14%,?
Cc1ccc(Cn2cc(S(=O)(=O)c3ccccc3)c(=O)c3cc(F)c(N4CCOCC4)cc32)cc1,-5%,2%,-3%,2%,-13%
Oc1ccc(N=Cc2cc(Br)c(N3CCOCC3)o2)cc1,3.2µM*,-2%,0%,?,?
CC1(OC(=O)CCc2ccccc2)C(=O)C=C2C=C(c3ccc(C#N)cc3)N(c3ccccc3)C=C2C1=O (stereo unspecified),13µM*!,-3%[11.2 µM],-6%[11.2 µM],?,-1%[11.6 µM]
Cc1cccc(N2CCc3c2nc2ccc(Br)cc2c3N)c1,28µM*,3%,-10%,?,16µM*[quencher]
O=C1C(NS(=O)(=O)c2cccs2)=C(N2CCN(c3ccccc3)CC2)C(=O)c2ccccc21,6.3µM*,-2%,-3%,?,?
CCCN(CCC)CCCNC(=O)c1cc2c(=O)n(C)c3ccccc3c2s1,-5%,-2%,0%,-4%,-6%
C/C(=N\NC(=O)c1cccc(N/N=C(\C)c2cc(O)ccc2O)c1)c1cc(O)ccc1O,28µM*,-2%,-4%,?,?
COC(=O)NC(c1ccc(Cl)cc1)C(C(C)=O)C(=O)OC (stereo unspecified),-11%[11.5 µM],8%[11.2 µM],1%[11.2 µM],4%[11.6 µM],-12%[11.6 µM]
COc1ccc(N2CCN(C(=O)c3cccc(NC(=O)c4nsc5ccccc45)c3)CC2)cc1,?,3%,-3%,7%,?
Cc1cccc(C)c1OCC(=O)Nc1ccc(S(=O)(=O)Nc2ccccn2)cc1,-14%,-6%,71µM*[quencher],-1%,-15%
COc1cc(/C=C2\C(=O)NN(c3ccccc3)C2=O)cc([N+](=O)[O-])c1O,11µM*,0%,-3%,-6%,-30%
Cc1oc2ncn(CC(C)C)c(=O)c2c1C(=O)NCCCN1CCCCC1C (stereo unspecified),3%,-7%,-4%,4%,3%
CSC1=NSC2=NC(=O)/C(=C\c3cccs3)C(=N)N12,14µM*,6%,-7%,12%,-7%
Cc1cc(NC(=S)NC(=O)/C=C/c2ccc(S(=O)(=O)N3CCOCC3)cc2)ccc1Br,?,-21%,0%,?,-16%
CCOC(=O)C1=C(c2ccccc2)O/C(=C(\C(=O)OC)C(F)(F)F)S1,-5%,-4%,-3%,-3%,-9%
Cc1ccc(NC(=O)CSc2nnc(-c3ccco3)c(-c3ccco3)n2)cc1,7.9µM*,1%,?,?,?
O=C(Nc1ccc(S(=O)(=O)N(Cc2ccccc2)c2ccccc2)cc1)c1ccccc1F,12%,4%,3%,?,-26%
Oc1ccc(/C=N/Nc2cc(N3CCCC3)nc(N3CCCC3)n2)cc1,?,-11%,-1%,3%,18µM*[quencher]
COc1ccc(CC(=O)NC2CC(=O)N(c3cccc(F)c3)C2)cc1OC (stereo unspecified),0%,2%,0%,-6%,-1%
Cc1ccccc1NC(=O)CSc1c(C(C)C)cnc2c1c(=O)n(C)c(=O)n2C,-5%,-3%,-3%,-5%,1%
CCOC(=O)c1sc(NC(=O)CSc2nc(C)cc(-c3ccccc3)n2)c(C#N)c1C,35µM*,-12%,-2%,?,?
COC/C=C/C1=CC2=CC(=O)C(C)(OC(=O)c3cnc4ccccc4n3)C(=O)C2=CN1c1ccccc1 (stereo unspecified),13µM*!,-1%[11.2 µM],-3%[11.2 µM],?,?
CCN(CC)c1ccc(/C=N/NC(=O)c2c[nH]c3ccccc23)cc1,5µM*,8%,-2%,7%,13µM*[quencher]
SMILES,Tau fibril ThT,TRb SRC2 PPI,TexasRed fluor,Tau FP inhib,Tau fluor counter
CC(CNC(=S)Nc1cc(F)cc(F)c1)CSc1ccc(Cl)cc1 (stereo unspecified),5%,-8%,-2%,28µM*,?
CN1CCc2c(n(CC(O)CNCc3ccccc3)c3ccccc23)C1=O (stereo unspecified),-1%,1%,1%,0%,2%
COc1ccc(/C=C\C(=O)Nc2ccccc2C(=O)O)cc1OC,8%,-5%,-3%,4%,-2%
CC1=NN(C(N)=S)C(=O)C1N=Nc1c(C)cc(C)cc1C (stereo unspecified),4.5µM*,-7%,-3%,3%,-21%
Cn1cc(/C=C2\SC(=S)N(NC(=O)c3ccccc3)C2=O)c2ccccc21,?,18µM*,?,25µM*,24%
COc1ccccc1NC(=O)C1=C(C)NC(=O)NC1c1ccccc1[N+](=O)[O-] (stereo unspecified),?,-5%,-3%,-15%,-23%
Cc1cccc(C(=O)n2nc(-c3cccnc3)nc2NCc2ccc(F)cc2)c1,?,-1%,-23%,-3%,?
CCC1(c2ccc(O)cc2)NC(=O)N(C)C1=O (stereo unspecified),.,-3%,-1%,.,.
COC(=O)C1=C(C)NC(=O)/C1=C\c1ccc2c(c1)OCO2,13µM*,6%,-2%,7%,-15%
COc1ccc(NC(=O)Cn2c(SCc3cccc(Cl)c3)nc3ccncc32)c(OC)c1OC,?,12%,-2%,-6%,14µM*[quencher]
O=C(CN1C(=O)/C(=C\C=C\c2ccccc2)SC1=S)Nc1ccc(F)cc1,12%,-11%[53 µM],0%[53 µM],4%,13%
O=C(Nc1nnc(S(=O)(=O)N2CCCCC2)s1)c1ccc(Cl)cc1,2µM*,-4%,?,4%,-27%
CCc1ccc(NSc2ccccc2[N+](=O)[O-])cc1,?,5%,1%,2%,14µM*[quencher]
O=[N+]([O-])c1cc(Br)c(O)c(C=Nc2ccc(N3CCOCC3)cc2)c1,10%,8%,-3%,2%,5%
Cc1nn(-c2ccccc2)c(N)c1N=Nc1cccc(S(=O)(=O)N2CCOCC2)c1,?,-6%,-7%,6%,?
Cc1ccccc1NC(=O)c1sc2nc3n(c(=O)c2c1C)CCC3,-6%,-7%,-1%,?,4.5µM*[quencher]
CC(/C=C/C=C(C)/C=C/C(=O)O)=C\C=C\C=C(C)\C=C\C=C(C)\C=C\C(=O)O,.,6%,-4%,.,.
CN1c2ccccc2C(C)(C)C12C=Nc1c(ccc3ccccc13)O2 (stereo unspecified),32µM*,?,-24%,?,?
Cc1ccc(Nc2c(-c3ccccc3O)nc3cc(C)ccn23)cc1,?,-1%,-2%,?,?
CC(=O)Nc1ccc(N2CCCCC2)cc1,-13%,2%,0%,2%,-3%
CCCCC(=O)Nc1nc(C)c(-c2csc(Nc3ccccc3OC)n2)s1,?,-8%,-3%,13%,16µM*[quencher]
CN1C(=O)/C(=C2\SC(N)=NC2=O)c2ccccc21,?,-5%,-1%,3%,-25%
COC1=CC(=O)C=C(OC)C1=O,10µM*,11%,0%,22µM*,?
